Sampled rows, rich in hits. Any-hit rate of the full collection: about 0.82%.
eLon inh: inhibitors of E. coli Lon protease; P0A9M0; purified E. coli Lon protease, fluorescence polarization; inhibition, % at 7.94 µM; 0.42% of 360,000 active; AID 602123; in the data active = inhibition above about 13%, passing the limit was not always enough;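 also: 0% = enzyme with probe and DMSO and 100% = no enzyme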
LANA DNA inh: inhibitors of KSHV LANA C-terminal domain DNA binding; AID 504423; 0.078% of 340,000 active; MBP-C-LANA/FAM-LBS DNA binding, fluorescence polarization; inhibition, % at 9 µM;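 active = highest replicate inhibition at or above 60% at 9 µM, even if other replicates fall short; inactive = all replicates below 60% inhibition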;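 also: 0% = neutral control wells and 100% = 4 µM acridine orange control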
cardiac RTF act: cardiac RTF calcium sensitization. activation, % at 7.2 µM. 0.24% of 340,000 active. IANBD-labeled TnC RTF fluorescence at EC20 calcium; 0% EC20 calcium, 100% full calcium. P19429+P45379;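 active = activation above the mean over all tested compounds plus 3 SD, cut at about 30% in these data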;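 also: rise in fluorescence read as greater calcium sensitivity of cardiac thin filaments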
RTF Ca sens inh: cardiac RTF calcium desensitization; IANBD-labeled cardiac RTF, Ca2+ fluorescence; inhibition, % at 7.15 µM; 0.12% of 340,000 active; AID 493244;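 active = inhibition above the mean inhibition of all tested compounds plus 3 SD, cut at about 17% in these data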;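 also: assay run at fixed EC70 calcium of 1.6 mM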
Keap1 Nrf2 FP: inhibitors of human Keap1-Nrf2 protein-protein interaction; Q14145; Keap1 Kelch-Nrf2 peptide fluorescence polarization, 1536-well; inhibition, % at 9.4 µM; 0.15% of 340,000 active; AID 504523; in the data active = inhibition above about 12%;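 also: human Keap1 Kelch domain with fluorescein labeled Nrf2 9mer peptide probe; 0% = neutral control wells and 100% = peptide positive control; higher means more block of Keap1 binding to Nrf2 peptide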
Target sequence (Q14145 whole entry, looked up, the tested form may be a part): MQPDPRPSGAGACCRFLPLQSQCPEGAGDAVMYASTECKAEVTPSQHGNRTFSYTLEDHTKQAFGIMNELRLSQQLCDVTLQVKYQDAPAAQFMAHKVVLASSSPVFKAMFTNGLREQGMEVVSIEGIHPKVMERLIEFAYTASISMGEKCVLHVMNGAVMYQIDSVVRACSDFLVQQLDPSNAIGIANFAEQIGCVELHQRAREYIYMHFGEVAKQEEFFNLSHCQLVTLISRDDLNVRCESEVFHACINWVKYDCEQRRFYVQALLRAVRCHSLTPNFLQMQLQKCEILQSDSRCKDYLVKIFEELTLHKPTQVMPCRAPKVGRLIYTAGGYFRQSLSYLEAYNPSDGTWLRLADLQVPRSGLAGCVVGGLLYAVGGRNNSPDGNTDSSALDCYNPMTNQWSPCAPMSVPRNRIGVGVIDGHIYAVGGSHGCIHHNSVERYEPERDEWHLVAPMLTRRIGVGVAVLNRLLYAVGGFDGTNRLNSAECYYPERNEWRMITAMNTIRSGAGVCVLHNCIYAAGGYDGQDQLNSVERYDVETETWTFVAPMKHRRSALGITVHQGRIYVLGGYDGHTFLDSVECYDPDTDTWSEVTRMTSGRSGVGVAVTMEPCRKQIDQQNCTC
eLon confirm: E. coli Lon inhibition confirmation | shares compounds with eLon inh | inhibition, % at 7.94 µM | 31% of 1,400 active | purified E. coli Lon, fluorescence polarization | AID 602230; in the data active = inhibition above about 16%;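 also: 0% = enzyme with probe and DMSO and 100% = no enzyme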
* = called active by the depositor; i = inactive; . = not tested or not shown; + = active, no number.

SMILES	eLon inh	LANA DNA inh	cardiac RTF act	RTF Ca sens inh	Keap1 Nrf2 FP	eLon confirm
C=CCN1Cc2ccccc2-n2nncc2C1	-2.9	.	.	.	.	.
CCc1ccccc1N1C(=O)NC(=O)/C(=C\c2cc(C)n(C)c2C)C1=O	-15.4	1.2	-6.2	7.5	4.8	.
O=C(NCC1=C(c2cccc3ccccc23)C[C@@H]2CC[C@H]1N2Cc1ccco1)c1cccs1	-5.4	.	.	.	.	.
O=c1[nH]c(=O)n(Cc2ccco2)c(O)c1C=NCc1ccc2c(c1)OCO2	19.7*	0.3	-3.7	-8.0	-3.5	0.3
Cc1ccccc1N1C(=O)NC(=O)/C(=C/c2ccc(N3CCOCC3)o2)C1=O	-438.5	-40.1	50.9*	-61.2	-159.2	.
CN1C[C@H](CO)C=C2c3cccc4[nH]cc(c34)C[C@H]21	84.2*	17.2	17.9	-24.1	8.8	7.4
O=C(CCN1CCCCC1)Nc1ccc(Br)cc1C(=O)c1ccccc1	-9.2	0.5	-4.0	0.1	-0.2	.
N#CC(C#N)=Cc1ccc(-c2ccccc2F)o1	-13.0	2.3	36.5*	-36.2	-2.7	.
O=C1NC(=O)N(c2ccc3c(c2)OCO3)C(=O)/C1=C\c1ccc(N2CCCCC2)o1	-318.6	-38.3	50.2*	-88.2	-58.2	.
CCCCn1c(O)c(C(=O)/C=C/c2c[nH]c3ccccc23)c(=O)[nH]c1=O	-53.2	0.2	66.7*	-27.7	-8.1	.
CCOc1ccc(N2C(=O)/C(=C/c3ccco3)C(=O)NC2=S)cc1	-20.9	20.1	-39.9	56.0*	-2.1	.
COC1C(C)OC(OC2CC(C)(O)Cc3cc4c(c(O)c32)C(=O)c2c(O)cc3c(c2C4=O)OC2OC3(C)C(O)C(N(C)C)C2O)C(OC)C1(C)OC (centres undefined)	+	52.1	677.6*	i	-65.9	104.3*
COc1ccc(-n2nnnc2C(CCc2ccccc2)N2CCC(n3c(=O)[nH]c4ccccc43)CC2)cc1 (centres undefined)	-3.0	.	.	.	.	.
O=C1C=C2c3ccccc3CC(C(=O)O)C2CC1 (centres undefined)	-12.6	.	.	.	.	.
CCOC(=O)[C@]12Cc3c(cc(OC)c(OC)c3OC)[C@H]1N(C)C(=O)c1ccccc12	4.1	.	.	.	.	.
Cc1ccc(N=Cc2c(O)n(C)c(=O)n(C)c2=O)cc1	46.0*	-0.3	1.6	-3.1	1.7	-11.6
COc1cc(C(O)CNC(C)C)cc(F)c1OC (centres undefined)	23.3*	0.9	3.2	1.9	-0.5	6.9
O=C1NC(=S)SC1=Cc1ccc(N(CCCl)CCCl)cc1	-255.1	-22.9	94.3*	-75.8	-46.0	.
O=C1NCN(c2ccccc2)C12CCN(C(CCc1ccccc1)c1nnnn1C1CCCCC1)CC2 (centres undefined)	-0.5	.	.	.	.	.
Cc1cc(N(CCCl)CCCl)ccc1C=Cc1ccncn1	-353.6	-0.1	78.6*	-94.7	-4.1	.
Oc1cc(Cl)c(Cl)c(Cl)c1	7.9	0.0	-2.1	-1.2	-7.1	.
O=S(=O)(c1ccc(Cl)cc1)N1Cc2cc(Br)ccc2-n2nncc2C1	-1.6	.	.	.	.	.
O=c1[nH]c(O)c(C=NCCc2ccccc2)c(=O)[nH]1	-7.0	0.7	3.8	-0.8	0.4	.
CN1C(=O)C(=Cc2ccc(N3CCOCC3)o2)C(=O)N(C)C1=O	-478.0	-19.3	71.6*	-83.7	-64.6	.
